Inconclusive results are not listed. Unmarked numbers belong to inactive results. The source made the active and inactive calls. Calls follow the shape of the dose curve; as a rule, active = well fitted activation curve with a large enough effect in the signal ratio in the repeat runs (not every such curve was filed as active); inconclusive = weak or mixed curves, or effect the other way; inactive = no such curve, though single readings can be large or run the other way; the % refers to the signal ratio.
Target: Glucocorticoid receptor (Homo sapiens) (UniProt P04150)
Sequence (P04150 whole entry, looked up): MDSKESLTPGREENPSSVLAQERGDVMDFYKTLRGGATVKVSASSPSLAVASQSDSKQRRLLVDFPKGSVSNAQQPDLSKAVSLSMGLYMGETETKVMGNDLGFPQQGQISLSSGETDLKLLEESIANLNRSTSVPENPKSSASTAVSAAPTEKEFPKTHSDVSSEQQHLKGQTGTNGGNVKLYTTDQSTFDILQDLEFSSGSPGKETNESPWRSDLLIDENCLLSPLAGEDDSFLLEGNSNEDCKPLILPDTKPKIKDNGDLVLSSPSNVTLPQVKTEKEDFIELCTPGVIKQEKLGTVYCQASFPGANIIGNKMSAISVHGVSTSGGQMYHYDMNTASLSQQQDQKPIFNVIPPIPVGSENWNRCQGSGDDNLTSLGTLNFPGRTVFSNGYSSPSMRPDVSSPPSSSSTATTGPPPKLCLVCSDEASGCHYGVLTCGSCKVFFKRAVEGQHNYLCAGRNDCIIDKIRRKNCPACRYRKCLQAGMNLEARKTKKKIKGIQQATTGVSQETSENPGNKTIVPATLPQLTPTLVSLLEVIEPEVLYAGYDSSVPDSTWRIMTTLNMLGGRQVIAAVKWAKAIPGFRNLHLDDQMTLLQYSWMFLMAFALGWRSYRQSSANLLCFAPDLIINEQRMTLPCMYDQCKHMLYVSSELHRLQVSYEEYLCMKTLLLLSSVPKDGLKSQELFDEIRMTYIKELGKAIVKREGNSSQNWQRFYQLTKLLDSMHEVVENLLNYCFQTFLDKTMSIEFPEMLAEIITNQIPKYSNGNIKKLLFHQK
Assay: qHTS assay to identify small molecule agonists of the glucocorticoid receptor (GR) signaling pathway (AID 720691)
Details: GR-bla HeLa, beta-lactamase reporter ratio, 18 h; series mostly up to 62.4 µM; activation: at the top concentration
Text: U.S. Tox21 Program National Center for Advancing Translational Sciences [NCATS] NIH Chemical Genomics Center [NCGC] U.S. Environmental Protection Agency [EPA] National Institutes of Environmental Health Sciences [NIEHS] National Toxicology Program [NTP] U.S. Food and Drug Administration [FDA] Tox21 Assay Overview: The Glucocorticoid receptor (GR) is one of the members of the nuclear receptor family of ligand-dependent transcription factors. GR plays a critical role in carbohydrate, protein and lipid metabolisms and programmed cell death. CellSensor GR-bla HeLa cell line (Invitrogen) contains a beta-lactamase reporter gene under the control of the glucocorticoid response element stably integrated into HeLa cells, a cervical cancer cell line that expresses glucocorticoid receptor. The activation of the reporter gene under culture conditions can be detected by fluorescence intensity. This cell line has been used to screen the Tox21 10K compound library and to identify the compounds that activate the GR signaling.
Tox21 Assay Protocol Summary: The GR-bla HeLa cells were dispensed at 1500 cells/6 ul/well in 1536-well black wall/clear bottom plates using a Multidrop Combi (ThermoFisher Scientific, Waltham, MA) dispenser. After the assay plates were incubated at a 37 C/5% CO2 incubator for 4 hours, 23 nL of compounds dissolved in DMSO, positive controls or DMSO only was transferred to the assay plate by a pintool station (Kalypsys, San Diego, CA). The plates were incubated at 37 C for 18 hours. After 1 uL of LiveBLAzerTM B/G FRET substrate was added using a Flying Reagent Dispenser (Aurora Discovery, San Diego, CA), the plates were incubated at room temperature for 2 hours, and fluorescence intensity was measured by an Envision plate reader (PerkinElmer, Shelton, CT).
% is scaled to controls: 0 for no effect and ±100 for the full control effect.

Compound | outcome | activation [%]
CCCCSP(=O)(SCCCC)SCCCC | inactive | –
CCOC(=O)c1ccccc1N | inactive | –
S=c1[nH]c2ccccc2[nH]1 | – | -2.96
Cc1ccc([N+](=O)[O-])cc1 | inactive | –
COP(=O)(NC(C)=O)SC (stereo not given) | inactive | –
CCC/C=N/O | inactive | –
N#CCCCCC#N | inactive | –
CC1CC(=O)O1 (stereo not given) | inactive | –
COP(=S)(OC)Oc1ccc(S(=O)(=O)N(C)C)cc1 | inactive | –
CNC(=O)Oc1cccc2c1OC(C)(C)C2 | inactive | –
Cc1cccc(N=Nc2ccc(N(C)C)cc2)c1 | – | -2.62
CC1=C(C(=O)Nc2ccccc2)SCCO1 | inactive | –
C[C@]12CCC(=O)C=C1CC[C@@H]1[C@@H]2CC[C@@]2(C)[C@H]1CC[C@]2(C)O | – | -12.4
CC(C)CON=O | inactive | –
CCC1(c2ccc(N)cc2)CCC(=O)NC1=O (stereo not given) | inactive | –
CCOP(=S)(OCC)SCn1c(=O)oc2cc(Cl)ccc21 | inactive | –
O=P(OCCCl)(OCCCl)OCCCl | inactive | –
COc1ccc(O)c(C(C)(C)C)c1 | inactive | –
Nc1ncn[nH]1 | inactive | –
CCCCC(C#N)(Cn1cncn1)c1ccc(Cl)cc1 (stereo not given) | inactive | –

Compound | outcome | activation [%]
CCOP(=O)(OCC)OCC | inactive | –
CCCCCCCCCCCCCl | inactive | –
Clc1ccc(C(Cl)(Cl)Cl)cc1 | inactive | –
CCCCCCCCCC(CC)c1ccc(S(=O)(=O)O)cc1 (stereo not given) | inactive | –
O=NN1CCOCC1 | inactive | –
N#Cc1cccnc1 | inactive | –
CCOP(=S)(OCC)OP(=S)(OCC)OCC | inactive | –
COC(=O)Nc1nc2ccccc2[nH]1 | inactive | –
OCCOCCO | inactive | –
CCCCOC(=O)COC(=O)c1ccccc1C(=O)OCCCC | inactive | –
CN(C)c1ccccc1 | inactive | –
Clc1cccc(Cl)c1 | inactive | –
C=CC(Cl)CCl (stereo not given) | inactive | –
O=C1CCCO1 | inactive | –
ClCC(Cl)CCl | inactive | –
CC(C)COC(=O)c1ccccc1C(=O)OCC(C)C | inactive | –
CC(C)(C#N)N=NC(C)(C)C#N | inactive | –
O=C(O)c1nn(Cc2ccc(Cl)cc2Cl)c2ccccc12 | inactive | –
O=[N+]([O-])/N=C1\NCCN1Cc1ccc(Cl)nc1 | inactive | –
O=[N+]([O-])c1ccc(Nc2ccccc2)cc1 | inactive | –
